Sampled rows, rich in hits. Any-hit rate of the full collection: about 13%.
WT yeast gro inh: growth inhibition of WT yeast, mitochondrial fusion screen; mitochondrial fusion phenotypic screen, WT strain; inhibition, % at 10 µM; hit rate 2.1% among 190,000; in the data active means inhibition above about 58%; tested in S. cerevisiae
CHOP inhibitor: CHOP inhibition in unfolded protein response; CHO-K1 CHOP-promoter luciferase, tunicamycin-induced, 15-18 h; inhibition, % at 10 µM; hit rate 3.8% among 220,000; AID 2732;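 active means compounds that reduced the stress-induced luciferase reporter signal by more than about 70% of percent inhibition, limit read from the data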
RAM inhibit: blocks the yeast RAM network; S. cerevisiae dse1pr::URA3 reporter, 5-FOA growth OD615, 2 d; analog-sensitive cbk1-as2 kinase mutant strain; inhibition, % at 50 µM; hit rate 1.8% among 190,000; AID 868;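 active means inhibition above a set limit, 3 SD over mean compound inhibition, cut at about 8.4% in these data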;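 further: inhibition rescues growth on 5-FOA so higher OD means more RAM inhibition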
L major viab: inhibitors of Leishmania major promastigote growth; Leishmania major promastigotes, resazurin fluorescence viability; inhibition, % at 10 µM; hit rate 9% among 200,000; AID 1063; in the data active means inhibition above about 50%;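 further: promastigotes grown with compound for 44 hours at 28 °C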
CHOP confirm: confirmation of CHOP induction inhibitors | shares compounds with CHOP inhibitor | CHO-CHOP promoter luciferase reporter, tunicamycin-induced, luminescence | inhibition, % at 10 µM | hit rate 45% among 2,100 | AID 504437;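 active means mean of three repeat readings of reporter signal inhibition above a set limit, cut at about 70% in these data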
Of the large screens only hits and unclear results are named; the others gave an inactive call (follow-up assays come after a bar, where shown).

O=C(c1ccc2c3c(cccc13)C(=O)N(O)C2=O)N1CCCCC1	CHOP inhibitor 97.8 | CHOP confirm 109.0
Cc1cc(Nc2ccccc2)n(-c2cccc(Cl)c2)n1	none
Nc1nonc1C(=O)NCCN=Cc1cc(Cc2ccccc2)cc(Br)c1O	CHOP inhibitor 103.5 | CHOP confirm inactive
CCCCc1c(C)c(C#N)c2nc3ccccc3n2c1Nc1c(C)n(C)n(-c2ccccc2)c1=O	none
Cn1nc(C(F)(F)F)c(/C=N/OC(=O)c2ccc(Cl)cc2)c1Cl	none
CC(C(=O)NC1CCCC1)N(C(=O)c1snc(C(N)=O)c1N)c1ccc2c(c1)OCCO2 (stereo unspecified)	none
Cc1ccnc(N2C(=O)c3cccc4c([N+](=O)[O-])ccc(c34)C2=O)c1	CHOP inhibitor 106, L major viab 100 | CHOP confirm inactive
O=c1c(Cc2ccccc2)c(O)ccn1Cc1ccco1	none
CNc1ccc(Br)cc(C(=O)/C=C/c2ccc(Cl)cc2Cl)c1=O	CHOP inhibitor 103, L major viab 99 | CHOP confirm inactive
Cc1ccc2nc(/C(C#N)=C/c3ccc(-c4cccc([N+](=O)[O-])c4)o3)[nH]c2c1	CHOP inhibitor 108.0 | CHOP confirm inactive
CCC1=NN2C(=N)/C(=C\c3ccc(SCc4ccco4)o3)C(=O)N=C2S1	none
COc1ccccc1-n1cc([C@@H]2C[C@H]3CN(c4ccccc4)C(=O)[C@]34CCCN24)cn1	CHOP inhibitor 102 | CHOP confirm 104
Cc1cccc(C(=O)NNC(=O)c2cc3cc4ccccc4nc3s2)c1	CHOP inhibitor 103.1 | CHOP confirm inactive
O=S(=O)(c1ccc(Cl)cc1)N1CCCC1c1nc2ccccc2s1 (stereo unspecified)	none
Cn1c(=O)n(Cc2ccc(F)cc2)c(=O)c2c1nc1n2CCCN1C1CCCCC1	CHOP inhibitor 103 | CHOP confirm inactive
CC(C)(C)c1cc(N)on1	none
COc1cc(C(=O)O/N=C2\C=CC(=O)C(C)=C2)cc(OC)c1OC	CHOP inhibitor 108, L major viab 101 | CHOP confirm 99
CS(=O)(=O)N1CCN(CCN2C(=O)c3cccc4cccc(c34)C2=O)CC1	none
Nc1cccc(Nc2nc(OC(C(F)(F)F)C(F)(F)F)nc(OC(C(F)(F)F)C(F)(F)F)n2)c1	CHOP inhibitor 100.0 | CHOP confirm 117.1
O=C1OC(c2ccccc2)C2(CCCC2)C(=O)C12CCCC2 (stereo unspecified)	none
COCCn1c(=NC(=O)/C=C/c2cccs2)sc2cc(NC(C)=O)ccc21	CHOP inhibitor 105.0 | CHOP confirm 78.9
Cc1ccc(Cl)cc1NC(=O)CCC(=O)Nc1cc(Cl)ccc1C	CHOP inhibitor 100.3 | CHOP confirm inactive
COC(=O)CN(c1ccc(OCc2ccccc2)cc1)S(C)(=O)=O	none
COc1ccc(CC2(CO)CCN(S(=O)(=O)N(C)C)CC2)cc1	none
COc1cc(/C=N/NC(=O)CN(Cc2ccco2)S(=O)(=O)c2ccccc2)ccc1O	none
O=c1[nH]c2ccc(S(=O)(=O)N3CCC(Cc4ccccc4)CC3)cc2o1	CHOP inhibitor 100.2 | CHOP confirm inactive
CCOc1ccc(NC(=O)C(C)Oc2ccccc2C(=O)Nc2cccc(Cl)c2Cl)cc1 (stereo unspecified)	none
C/C(=N\NC(=O)Cn1nnc2ccccc21)c1ccco1	none
c1ccc(Nc2nc3ccccc3o2)cc1	none
O=C(CSc1ccc(C(F)(F)F)cc1[N+](=O)[O-])Nc1ccccc1	CHOP inhibitor 96.7 | CHOP confirm inactive
O=C(Nc1ccc(S(=O)(=O)NC2CCCCC2)cc1)c1ccco1	none
CC1CCC2=NN(C(=O)c3ccco3)C(O)(C(F)(F)F)C2C1 (stereo unspecified)	none
COc1ccc2c(C)nc(Nc3nc(C)c(C)c(=O)[nH]3)nc2c1	WT yeast gro inh 62.4, CHOP inhibitor 99.1, L major viab 100.3 | CHOP confirm 106.2
O=C(N/N=C/c1cccc(O)c1)c1ccc(COc2ccc3c(c2)CCC3)o1	CHOP inhibitor 108.9 | CHOP confirm inactive
COc1ccc(-n2cc(C(=O)O)c3ccccc3c2=O)cc1	none
Cc1ccc(-c2cc(C(=O)NCc3ccccn3)c3ccccc3n2)cc1	none
Cc1ccccc1OCCSc1nnc(-c2cccnc2)n1N	none
Cc1nc(C(=O)NCc2ccccc2)sc1C1(C)CC(c2ccccc2)=NO1 (stereo unspecified)	none (no result: WT yeast gro inh, RAM inhibit, L major viab)
CC(C)(C)c1ccc(C(=O)NCC(=O)OCC(=O)c2ccc3c(c2)-c2ccccc2C3)cc1	none
CCOC(=O)c1c2ccc(OCC(=O)N/N=C/c3ccc(C)cc3)cc2n2ccccc12	CHOP inhibitor 103.6 | CHOP confirm 113.7

Compound activity as filed in PubChem.
